We go through 23 molecules from PubChem BioAssay (NCATS).

One assay deals with CRL-7250. The assay is described as follows: Cytotoxic Profiling of Annotated Libraries Using Quantitative High-Throughput Screening (AID 1296008). For max response: % is set by controls: 0 for no effect and ±100 for the full control effect. Note: potency is the fitted concentration of half-maximal effect. To be noted: Five cell lines viability, CellTiter-Glo ATP luminescence, 48-72 h; max response: stronger effect = lower value. A digest of the protocol: (§1)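 Cytotoxicity was measured as CellTiter-Glo ATP luminescence, read after 10 min at room temperature. Compound treatment of the cells lasted 48 or 72 hr at 37 degrees Celsius in a qHTS format.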

Assay [1] has as its system HaCat. Described as above. The conditions noted are these: Five cell lines viability, CellTiter-Glo ATP luminescence, 48-72 h; max response: stronger effect = lower value. The procedure, abridged:
as §1
A general note: ATP-based viability assays read luminescence as a measure of living cells.

The subject of the next assay is KB-3-1. Described as above. The conditions noted are these: Five cell lines viability, CellTiter-Glo ATP luminescence, 48-72 h; max response: stronger effect = lower value. A digest of the protocol: as §1
For assay [2], the system named is HACAT. Kind of assay: qHTS assay to identify novel small-molecules to repurpose for Merkel cell carcinoma treatment (AID 1296009). To be noted: MCC and control cell lines, CellTiter-Glo viability, 72 h; at 44.8 µM (top of the series) unless noted. A digest of the protocol:
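Cell viability measured by CellTiter-Glo following 72 hr compound treatment at 37 degree celsius, with NPC and MIPE libraries tested in 8- and 11-point concentration series.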
In general terms: Quantitative high-throughput screening tests each substance at several concentrations.

The test system of another assay is NIH3T3. Kind of assay: Cytotoxic Profiling of Annotated Libraries Using Quantitative High-Throughput Screening (AID 1296008). For max response: % is set by controls: 0 for no effect and ±100 for the full control effect. Note: potency is the fitted concentration of half-maximal effect. To be noted: Five cell lines viability, CellTiter-Glo ATP luminescence, 48-72 h; max response: stronger effect = lower value. A digest of the protocol:
as §1

SMILES strings stand for the structures. Inconclusive results are not listed. Values without a mark were called inactive. The source made the active and inactive calls. Calls come from the whole dose curve; as a rule, active = well fitted inhibition curve with a large enough effect; inconclusive = small, poorly fitted or top-dose-only effect; inactive = flat fitted curve, though single readings scatter.
Note: nearly all actives have a fitted effect of over 60% in size.

On to `CCOc1cccc(NC(=O)c2ccc(N3CCCC3)c(C(F)(F)F)c2)c1`, for which the results for the max response with CRL-7250 and in the assay with KB-3-1 were -10.4% and -0.259%, respectively. In addition, the call in the assay on HaCat [1] and in the assay with HACAT [2] was inactive.

As to `COc1ccc2cc(-c3cc(-c4cc(Cl)cc(Cl)c4)nn3C(C)c3ccc(C(=O)NCCC(=O)O)cc3)ccc2c1` (configuration not stated), the max response with CRL-7250 is 2.03%; with KB-3-1, -23.8%. Also, the result in the assay on HaCat [1], in the assay with NIH3T3 and with HACAT [2] was inactive.

For the molecule `CC(=O)c1c(C)cc2cccc(O)c2c1O[C@@H]1O[C@H](CO)[C@@H](O)[C@H](O)[C@H]1O`, the max response in the assay with CRL-7250 is -1.95%; in the assay on NIH3T3 it was -3.48%. Besides, the molecule was called inactive in the assay with HaCat [1], in the assay on KB-3-1 and in the assay on HACAT [2].

On to `CCN(CC)CCCCCCNc1cc(OC)cc2c(C)ccnc12`, for which the values for the max response in the assay with CRL-7250 and in the assay on KB-3-1 were -13.4% and -5.11%, respectively. Further, the molecule was called inactive in the assay with HaCat [1] and with HACAT [2].

Take `CC1OC(=O)C[C@@H]2C(C(=O)O)=CO[C@@H](O[C@H]3O[C@H](CO)[C@@H](O)[C@H](O)[C@H]3O)[C@H]12` (some centres not stated): the max response in the assay on CRL-7250 is -4.73%. Further, the outcome in the assay on HaCat [1], in the assay on KB-3-1, with NIH3T3 and in the assay with HACAT [2] was inactive.

As to `CCn1c(=O)n([C@H]2CCCN(c3nccc(-c4cc5ccccc5o4)n3)C2)c2ccccc21`, the molecule was called inactive in the assay with CRL-7250, in the assay on HaCat [1], in the assay with NIH3T3 and with HACAT [2]. Further, the max response in the assay on KB-3-1 was -9.5%.

Consider `O=S(=O)(Cc1ccccc1)Nc1ccc(-c2ccc3c(cnn3-c3ccc(F)cc3)c2)c(C(F)(F)F)c1`, for which the max response in the assay on CRL-7250 is -4.69%; in the assay on KB-3-1, -15.9%; in the assay on NIH3T3 it was -4.39%. The molecule was called inactive with HaCat [1] and in the assay with HACAT [2].

As for `C=C1C(=O)OC2/C=C(\CO)CC/C=C(\C=O)C(O)C(OC(=O)C(C)CC)C12` (configuration not stated), the max response with CRL-7250 was 0.0349%. For the same molecule, the molecule was classed as inactive in the assay on HaCat [1], with KB-3-1 and with HACAT [2].

Consider `CC[C@H](C)/C=C(C)/C=C/C1=CC2=C(Cl)C(=O)[C@](C)(O)[C@H](OC(C)=O)[C@H]2CO1`, for which the max response in the assay with CRL-7250 is -9.34%; in the assay with KB-3-1, -1.44%. Moreover, the molecule was called inactive with HaCat [1], with NIH3T3 and in the assay on HACAT [2].

For `C=C1C(=O)O[C@@H]2/C=C(\C)CC/C=C(/C=O)[C@H](OC)[C@@H](OC(=O)C(C)C)[C@@H]12`, the max response in the assay with CRL-7250 was 2.09%. In addition, the outcome in the assay with HaCat [1], with KB-3-1 and in the assay on HACAT [2] was inactive.

On to `Cc1[nH]c(/C=C2\C(=O)Nc3cc(-c4ccccc4)ccc32)c(C)c1CCC(=O)O`, for which the max response in the assay on CRL-7250 is -17.7%; in the assay on KB-3-1, -8.26%. Besides, the molecule was called inactive in the assay on HaCat [1] and with HACAT [2].

As for `CC(C)(F)CC(NC(c1ccc(-c2ccc(S(C)(=O)=O)cc2)cc1)C(F)(F)F)C(=O)NC1(C#N)CC1` (configuration not stated), in the assay on CRL-7250, the max response was -1.34%. The result with HaCat [1], in the assay on KB-3-1, in the assay on NIH3T3 and in the assay on HACAT [2] was inactive.

As for `Cc1nc(C(=O)N2CCC[C@H]2Cc2nnc(-c3ccccc3)o2)c(-c2ccccc2F)s1`, the call with CRL-7250, in the assay on HaCat [1], in the assay on KB-3-1 and in the assay on HACAT [2] was inactive. Besides, the max response in the assay with NIH3T3 is 4.09%.

Regarding `CN1CCN(C2=Nc3ccccc3Nc3ccc(Cl)cc32)CC1`, the max response in the assay on CRL-7250 was -0.222%; in the assay with KB-3-1, -4.21%; in the assay on NIH3T3, 2.15%. Also, the molecule was called inactive with HaCat [1] and in the assay with HACAT [2].

Turning to `C=C(CCC1C(C)(O)CCC2C(C)(C)C(O)CCC12C)C(O)CO` (configuration not stated), the max response with CRL-7250 was -26.3%; in the assay on KB-3-1, -9.88%; with NIH3T3, -4.7%. Besides, the result with HaCat [1] and in the assay on HACAT [2] was inactive.

`CN1CC[C@@H](c2c(O)cc(O)c3c(=O)cc(-c4ccc(C(F)(F)F)cc4Cl)oc23)[C@@H]1CO`: the molecule was classed as inactive with CRL-7250, in the assay on HaCat [1] and with HACAT [2]. Also, the figures for the max response with KB-3-1 and in the assay on NIH3T3 were 5.55% and -4.65%, respectively.

Turning to `NCC(CNc1nc(Nc2cccc(NC(=O)N3CCCC3)c2)ncc1I)C(=O)c1cccs1` (configuration not stated), in the assay with CRL-7250, the max response is -26%. In addition, the molecule was classed as inactive in the assay with HaCat [1] and in the assay on HACAT [2]. Further, in the assay on KB-3-1, the Potency is 11.6 µM (active).

Turning to `Cc1csc(N(C(=O)CSc2ccc(-c3ccccc3)nn2)C2CC2)n1`, the max response was -10.7% in the assay with CRL-7250 and -2.9% in the assay on KB-3-1. For the same molecule, the molecule was classed as inactive with HaCat [1] and in the assay on HACAT [2].

As for `C=C1CCC2C(C)(C(=O)O)CCCC2(C)C1CCC1=CCOC1=O` (configuration not stated), the molecule was called inactive with CRL-7250, with HaCat [1], with NIH3T3 and in the assay with HACAT [2]. The max response with KB-3-1 was -6.84%.

As for `COC(=O)C[C@H]1C(C)(C)[C@H](OC(=O)c2ccccc2)C2CC3=C4CC(=O)O[C@@H](c5ccoc5)[C@]4(C)CCC3[C@@]1(C)C2=O` (some centres not stated), the max response in the assay with CRL-7250 was -6.86%; with KB-3-1, 0.65%; with NIH3T3, 0.65%. Also, in the assay on HaCat [1], the result was inactive. In the assay on HACAT [2], the outcome was “inactive [at 17.4 µM]”.

In the case of `CC1(C)OC[C@H](NC(=O)Nc2ccc(Br)cc2Br)[C@H](c2ccccc2)O1`, the call in the assay on CRL-7250 was inactive. The max response with HaCat [1] is -5.94%; in the assay with NIH3T3 it was 0.948%.

With `C/C=C/[C@@H]1C=C[C@@H]2C[C@H](C)CC[C@H]2[C@]1(C)/C(O)=C1/C(=O)[C@@H](CO)N(C)C1=O`, the outcome with CRL-7250 and with NIH3T3 was inactive. The max response in the assay on HaCat [1] is 3.96%.

In the case of `CC(=O)Nc1cccc(Nc2ncnc(N3CCC(OCc4ccc(OC(F)(F)F)cc4)CC3)n2)c1C`, the Potency in the assay on CRL-7250 is 13 µM (active). Further, the max response in the assay with HaCat [1] is -26.7%; in the assay on NIH3T3 it was -3.89%.
